Assay results reported in PubChem BioAssay (Tox21).
Inconclusive results are not listed. Active and inactive are the calls of the source. The call rests on the fitted dose curve; in most records, active means well fitted cell-killing curve with a large enough effect in the repeat runs; inconclusive means weak or mixed curves, or effect the other way; inactive means no such curve, though single readings can be large or run the other way.

Assay: qHTS assay to identify small molecule antagonists of the retinoid-related orphan receptor gamma (ROR-gamma) signaling pathway - cell viability counter screen (AID 1159520); further: nearly all actives have a fitted effect of over 50% in size
Settings: Tet-on RORgamma CHO cells viability, ATP luminescence, 16 h; series mostly up to 92.4 µM; activity, negative = cytotoxicity: at the top concentration
Excerpt: U.S. Tox21 Program National Center for Advancing Translational Sciences [NCATS] NIH Chemical Genomics Center [NCGC] U.S. Environmental Protection Agency [EPA] National Institutes of Environmental Health Sciences [NIEHS] National Toxicology Program [NTP] U.S. Food and Drug Administration [FDA] Tox21 Assay Overview: Nuclear steroid hormone receptors are involved in many biological processes including inflammatory responses, cell proliferation, and apoptosis. Environmental factors or compounds disrupting these nuclear receptor pathways and gene expression may promote susceptibility to immunotoxicants and autoimmune diseases. One important group of these expression factors are the retinoid-related orphan receptors. To assess compounds that may interfere with the retinoid-related orphan receptor gamma (ROR-gamma) transcription factor, a cell-based luciferase assay was used. The CHO cell-based assay utilizes a TET-inducible ROR expression factor and ROR response element-LUC reporter gene. Reporter gene activity was induced using Doxycycline Hyclate and measured after 16 hr incubation. Tet-on ROR gamma CHO cells were used to screen against the Tox21 10K compound library for cytotoxicity by measuring the viability of the cells based on the quantitation of the ATP.
Tox21 Assay Protocol Summary: Tet-on ROR gamma CHO cells were dispensed at 1,000 cells in 4 uL of culture medium per well into white wall/solid bottom 1536-well plates using a Multidrop Combi (Thermo Scientific, Waltham, MA) dispenser. Following incubation at 37 C and 5% CO2 for 4 hr, 23 nL of compounds dissolved in DMSO, positive controls or DMSO only were transferred by a Pintool station (Kalypsys, San Diego, CA) and after 2 hr incubation at 37 C, one ul of 1 uM (final concentration) of Doxycycline Hyclate was added to all the wells by using a Flying Reagent Dispenser (FRD) (Aurora Discovery, San Diego, CA). After 16 hr incubation at 37 C and 5% CO2, 5 uL of CellTiter-Glo reagent (Promega Corporation, Madison, WI) was added to each assay plate using FRD. After 30 min incubation at room temperature, luminescence was quantified on a ViewLux plate reader (Perkin Elmer, Waltham, MA).
On the % scale 0 is the no-effect control and ±100 the full control effect; potency means the concentration at half of the fitted maximal effect.

| Structure (SMILES) | activity, negative = cytotoxicity | Potency |
| --- | --- | --- |
| Cl/C=C\Cl | 5.99% (inactive) | – |
| O=C(N[C@H](c1ccccc1)[C@@H]1CN2CCC1CC2)c1c(Cl)ccc(C(F)(F)F)c1Cl | -2.94% (inactive) | – |
| CC/C(=N\OC/C=C/Cl)C1=C(O)CC(C2CCOCC2)CC1=O (stereo not given) | 0.844% (inactive) | – |
| O=C(NC(=O)c1c(F)cccc1F)Nc1ccc(OC(F)(F)C(F)OC(F)(F)F)c(Cl)c1 (stereo not given) | 6.4% [at 42.5 µM] (inactive) | – |
| CCn1cc[n+](C)c1 | – | inactive |
| CN1C(=O)C(O)N=C(c2ccccc2)c2cc(Cl)ccc21 (stereo not given) | -13.5% (inactive) | – |
| COC(=O)C(C)N(C(=O)Cc1ccccc1)c1c(C)cccc1C (stereo not given) | -6.67% (inactive) | – |
| Cc1ccc2ccccc2c1 | 3.39% (inactive) | – |
| NNC(=O)c1cccnc1 | -4.89% (inactive) | – |
| C=C(C#N)CCC#N | 6.92% (inactive) | – |
| COc1c(C(C)(C)C)cc([N+](=O)[O-])c(C)c1[N+](=O)[O-] | 5.6% (inactive) | – |
| O=C=Nc1ccc(Cl)cc1 | -3.55% (inactive) | – |
| O=[N+]([O-])C(Br)(CO)CO | – | 43.3 µM (active) |
| CCCCc1c(C)nc(NCC)nc1OS(=O)(=O)N(C)C | -1.65% (inactive) | – |
| O=C1NCN(c2ccccc2)C12CCN(CCCOc1ccc(F)cc1)CC2 | -4.87% [at 42.5 µM] (inactive) | – |
| C[C@]12CC[C@H]3[C@@H](CCC4=CC(=O)CC[C@@H]43)[C@@H]1CC[C@@H]2OC(=O)CCC1CCCCC1 | -5.38% [at 42.5 µM] (inactive) | – |
| CCBr | -7.5% (inactive) | – |
| CC[C@H]1C[C@H]2[C@@H]3CCC4=CC(=O)CC[C@@H]4[C@H]3CC[C@]2(C)[C@H]1O | -5.26% [at 42.5 µM] (inactive) | – |
| CCCN(CC1CC1)c1c([N+](=O)[O-])cc(C(F)(F)F)cc1[N+](=O)[O-] | -2.01% (inactive) | – |
| COc1ccc(-c2ccccc2)cc1NNC(=O)OC(C)C | 0.542% (inactive) | – |

| Structure (SMILES) | activity, negative = cytotoxicity | Potency |
| --- | --- | --- |
| [O-][Cl+]O | 4.32% (inactive) | – |
| COP(=S)(OC)Oc1cc(Cl)c(I)cc1Cl | -1.14% (inactive) | – |
| Cc1ccc(N)cc1C | -10.4% (inactive) | – |
| C#CCOC(C(=O)OCCN(C)C)(c1ccccc1)c1ccccc1 | 2.75% [at 42.5 µM] (inactive) | – |
| O=[N+]([O-])c1ccccc1CCl | 4.81% (inactive) | – |
| C=CCN1CC[C@]23c4c5ccc(O)c4O[C@H]2C(=O)CC[C@@]3(O)[C@H]1C5 | 2.44% [at 42.5 µM] (inactive) | – |
| C=CCCl | 0.9% (inactive) | – |
| CCOc1ccc(C(C)(C)COCc2cccc(Oc3ccccc3)c2)cc1 | 2.6% (inactive) | – |
| C=CCC1([C@H](C)CCC)C(=O)NC(=O)NC1=O | -3.06% (inactive) | – |
| O=C(O)C(F)(F)C(F)(F)C(F)(F)C(F)(F)C(F)(F)C(F)(F)C(F)(F)C(F)(F)C(F)(F)F | 5.82% (inactive) | – |
| C=CC(=O)OC(C)(C)C | 0.663% (inactive) | – |
| Nc1ccc(N=Nc2ccc(-c3ccc(N=Nc4c(S(=O)(=O)O)cc5cc(S(=O)(=O)O)c(N=Nc6ccccc6)c(O)c5c4N)cc3)cc2)c(N)c1 | – | 15.7 µM (active) |
| O=C1C(=O)c2cccc3cccc1c23 | -15.8% (inactive) | – |
| COCCOCCO | -0.808% (inactive) | – |
| II | – | 30.6 µM (active) |
| CN(C)c1ccc(N(C)C)cc1 | -10.9% (inactive) | – |
| COC(N)=O | -17.5% (inactive) | – |
| CCCC(=O)Cl | -1.13% (inactive) | – |
| CC1(C)[C@H](C=C(Cl)Cl)[C@@H]1C(=O)O[C@@H](C#N)c1cccc(Oc2ccccc2)c1 | -8.03% (inactive) | – |
| CC1C(=O)C[C@]2(C(C)C)C[C@H]12 (stereo not given in full) | 1.99% (inactive) | – |
